# In the OligoGym collection:
# Biological target: ADAP1
# Assay: pooled miR-30 sensor sort-seq; sequence = guide strand
# Conditions: shRNA
# Also: reference of the scale not given here.
row,Sequence,sensor-assay potency score (higher = more potent)
1,TAGATGAAGATGTTACGGGTGC,-0.0419
2,TTCACCTTGCTGACCTGGGGGA,-0.267
3,AAACAGAAACTTGCGGTCGGGC,-0.903
4,TCGTTCTGTCAGCACAAACTTC,-1.49
5,TTCTGTCAGCACAAACTTCCGG,-0.508
6,TAGGGCTCCTGCTTCTCCGGGT,0.35
7,TTCTGTTGAAATACTTCAGAGC,-0.664
8,TCTTTGAAGTACATGAGCCTGC,0.0128
9,TTGAAGTACATGAGCCTGCGGT,-0.124
10,ATTTCTGTTGAAATACTTCAGA,-1.12
11,TGAAATACTTCAGAGCACCCTC,-0.32
12,TCTGTCAGCACAAACTTCCGGC,0.0597

# Biological target: ADCYAP1
# Assay: as above
# Conditions: shRNA
row,Sequence,sensor-assay potency score (higher = more potent)
1,TTATCCCATAGACCAGCAGGGC,-1.43
2,TCTTCCTCTGGCCTGATCCCGG,-1.48
3,TTAACCCTTTGTTTATACCTCT,-0.397
